Results filed as inconclusive are left out. A call without a number means that no potency is given here. Calls of active or inactive are those of the source. Calls follow the shape of the dose curve; as a rule, active = well fitted inhibition curve with a large enough effect; inconclusive = small, poorly fitted or top-dose-only effect; inactive = flat fitted curve, though single readings scatter.
Potency is read from the fitted curve at half-maximal effect.

The assay is described as follows: P-glycoprotein substrates identified in KB-8-5-11 adenocarcinoma cell line, qHTS therapeutic library screen (AID 1346987). Also: nearly all actives have a fitted effect of over 65% in size. As to conditions: KB-8-5-11 (P-gp overexpressing) viability, CellTiter-Glo, 72 h; series mostly up to 44.5 µM. The gist of the method: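 Luminescence from CellTiter-Glo, read 5 min after addition, quantified survival of KB-8-5-11 (P-gp-overexpressing) cells exposed to compounds for 72 h. AC50 was derived from concentration-response curves.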
A general note: Quantitative high-throughput screening tests each substance at several concentrations.
As to `CC[C@H]1NC(=O)[C@@H](NC(=O)c2ncccc2O)[C@@H](C)OC(=O)[C@H](c2ccccc2)NC(=O)[C@@H]2CC(=O)CCN2C(=O)[C@H](Cc2ccccc2)N(C)C(=O)[C@@H]2CCCN2C1=O`, the Potency result was “inactive”.
Next, `NC(=O)c1ccc[n+]([C@@H]2O[C@H](COP(=O)([O-])OP(=O)(O)OC[C@H]3O[C@@H](n4cnc5c(N)ncnc54)[C@H](O)[C@@H]3O)[C@@H](O)[C@H]2O)c1`: “inactive”; `CC1(C)S[C@@H]2[C@H](NC(=O)C3(N)CCCCC3)C(=O)N2[C@H]1C(=O)O`: “inactive”; `C=CC(=O)O`: “inactive”.
Turning to `Cc1cc(=O)c(C(=O)N[C@@H](C(=O)N[C@@H]2C(=O)N3C(C(=O)O)=C(CSc4nnnn4C)CS[C@H]23)c2ccc(O)cc2)c[nH]1`, the Potency entry is “inactive”.
The same measure for `Cn1nnnc1SCC1=C(C(=O)O)N2C(=O)[C@@H](NC(=O)[C@H](O)c3ccccc3)[C@H]2SC1`: “inactive”; for `NCC[C@H](O)C(=O)N[C@@H]1C[C@H](N)[C@@H](O[C@H]2O[C@H](CN)[C@@H](O)[C@H](O)[C@H]2O)[C@H](O)[C@H]1O[C@H]1O[C@H](CO)[C@@H](O)[C@H](N)[C@H]1O`: “inactive”; for `CCCCCCCCCC(=O)NO`: “inactive”.
Regarding `C[N+]1(C)[C@@H]2CC(OC(=O)C(O)(c3cccs3)c3cccs3)C[C@H]1[C@@H]1O[C@@H]12` (stereo partly drawn), the Potency entry was “inactive”.
Regarding `Cc1c(N)nc([C@H](CC(N)=O)NC[C@H](N)C(N)=O)nc1C(=O)N[C@H](C(=O)N[C@H](C)[C@@H](O)[C@H](C)C(=O)N[C@H](C(=O)NCCc1nc(-c2nc(C(=O)NCCCCN=C(N)N)cs2)cs1)[C@@H](C)O)[C@@H](O[C@@H]1O[C@@H](CO)[C@@H](O)[C@H](O)[C@@H]1O[C@H]1O[C@H](CO)[C@@H](O)[C@H](OC(N)=O)[C@@H]1O)c1cnc[nH]1`, the Potency result is “inactive”.
Next, `NC(=S)NS(=O)(=O)c1ccc(N)cc1`: “inactive”; `OC[C@H]1O[C@@](CO)(O[C@H]2O[C@H](CO)[C@@H](O)[C@H](O)[C@H]2O)[C@@H](O)[C@@H]1O`: “inactive”; `CC(C)Cc1ccc([C@@H](C)C(=O)NS(C)(=O)=O)cc1`: “inactive”.
On to `CCCCCCCCCCCC(=O)OC[C@@H](O)C1OC[C@H](O)[C@H]1O` (stereo partly drawn), for which the Potency result is “inactive”.
The same measure for `CCC(O)c1ccccc1` (stereo not drawn): “inactive”; for `NC(N)=NCC1COc2ccccc2O1` (stereo not drawn): “inactive”; for `CCCCCCCCCCCCCCCCCC[N+](C)(C)CCC[Si](OC)(OC)OC`: “inactive”.
Next, `C=CC[N@@+]12CC[C@@]34c5ccccc5N5/C=C6/[C@H]7C[C@H]8[C@@]9(CC[N@@+]8(CC=C)C/C7=C/CO)c7ccccc7N(/C=C(/[C@@H](C[C@@H]31)/C(=C\CO)C2)[C@H]54)[C@@H]69`: “inactive”; `NC(=O)[C@@H]1C[C@]2(NC(=O)NC2=O)c2cc(F)ccc2O1`: “inactive”.
Regarding `CN(CCO)CC(O)Cn1cnc2c1c(=O)n(C)c(=O)n2C` (stereo not drawn) (tested in a mixture with another compound), the Potency entry was “inactive”.
In the case of `COC1=C(OC)C(=O)C(C/C=C(\C)CC/C=C(\C)CC/C=C(\C)CC/C=C(\C)CC/C=C(\C)CC/C=C(\C)CC/C=C(\C)CC/C=C(\C)CC/C=C(\C)CCC=C(C)C)=C(C)C1=O`, the Potency entry was “inactive”.
The same measure for `CC(=O)OCC1=C(C(=O)O)N2C(=O)[C@@H](NC(=O)Cc3ccccc3)[C@H]2SC1`: “inactive”.
Turning to `CCCC(=O)O`, the Potency result was “inactive”.
The same measure for `COc1ccc(/C=N/NC(=O)c2ccncc2)c(C(=O)O)c1OC`: “inactive”; for `CC(=O)N[C@@H]([C@@H](O)[C@H](O)[C@H](O)CO)[C@@H](O)CC(=O)C(=O)O`: “inactive”; for `NC(=O)OCC(O)COc1ccc(Cl)cc1` (stereo not drawn): “inactive”.
The same measure for `OC1OC[C@@H](O)[C@H](O)[C@@H]1O` (stereo partly drawn): “inactive”; for `O=C(O)[C@H]1CN(C/C=C/P(=O)(O)O)CCN1`: “inactive”; for `CCCC(=O)Nc1c(I)cc(I)c(CC(CC)C(=O)O)c1I` (stereo not drawn): “inactive”.
In the case of `O=C(OC[C@H]1O[C@@H](OC(=O)c2cc(O)c(O)c(OC(=O)c3cc(O)c(O)c(O)c3)c2)[C@H](OC(=O)c2cc(O)c(O)c(OC(=O)c3cc(O)c(O)c(O)c3)c2)[C@@H](OC(=O)c2cc(O)c(O)c(OC(=O)c3cc(O)c(O)c(O)c3)c2)[C@@H]1OC(=O)c1cc(O)c(O)c(OC(=O)c2cc(O)c(O)c(O)c2)c1)c1cc(O)c(O)c(OC(=O)c2cc(O)c(O)c(O)c2)c1`, the Potency was 23.1 µM (active).
Turning to `O=C(O)[C@@H]1C[C@H](CP(=O)(O)O)CCN1`, the Potency result is “inactive”.
Turning to `CO/N=C(\C(=O)N[C@@H]1C(=O)N2C(C(=O)O)=C(CSc3nnnn3C)CS[C@H]12)c1csc(N)n1`, the Potency entry was “inactive”.
The same measure for `CC/C=C\C/C=C\C/C=C\C/C=C\C/C=C\CCCC(=O)O`: “inactive”.
On to `CC(C)=CCC/C(C)=C/CC/C(C)=C/CC/C=C(\C)CC/C=C(\C)CCC=C(C)C`, for which the Potency entry is “inactive”.
Next, `N=C(N)c1ccc(/C=C/c2ccc(C(=N)N)cc2O)cc1`: 18.4 µM (active); `C=CC1=C(C(=O)O)N2C(=O)[C@@H](NC(=O)/C(=N\O)c3csc(N)n3)[C@H]2SC1` (stereo in doubt): “inactive”; `C/C=C/C=C/C(=O)O`: “inactive”.
Next, `CC(O)[C@@H]1NC(=O)[C@H](Cc2ccccc2)NC(=O)[C@H](C(C)O)NC(=O)[C@H](CCCCN)NC(=O)[C@H](Cc2c[nH]c3ccccc23)NC(=O)[C@H](Cc2ccccc2)NC(=O)[C@H](Cc2ccccc2)NC(=O)[C@H](CC(N)=O)NC(=O)[C@H](CCCCN)NC(=O)[C@@H](NC(=O)CNC(=O)[C@H](C)N)CSSC[C@@H](C(=O)O)NC(=O)[C@H](CO)NC1=O` (stereo partly drawn): “inactive”.

The values are drawn from PubChem BioAssay (NCATS).
